Source: PubChem BioAssay (NCI)
The panel holds about 83,000 compounds, 20% with a hit somewhere; the sample as a whole holds those more often.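 Treatment: one concentration, 48 hours, 96-well format. Scoring: percent growth, with anything below 10 considered active.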 Unmarked numbers belong to inactive results. Calls of active or inactive are those of the source.

test system: MDA-MB-468 breast; assay: NCI-60 one-dose screen, 48 h (100 = growth as untreated, 0 = no growth, -100 = all killed); conditions: 10 µM unless noted

Row | SMILES | growth
1 | Cc1ccc(-n2nc(C(C)(C)C)cc2NC(=O)NCc2cc(F)ccc2Oc2ccc3c(cnn3CCO)c2)cc1 | 23.5%
2 | C=C1CC[C@@H]2[C@](C)(COC(C)=O)[C@H](OC(C)=O)CC[C@@]2(C)[C@@H]1CC(Nc1ccc(S(=O)(=O)Nc2nccc(C)n2)cc1)C1=CCOC1=O (some centres not stated) | -45.8% (active)
3 | CCCCC1CCCC12NC(=O)NC2=O (configuration not stated) | 112%
4 | C=C1CC[C@H]2[C@@](C)(CCC3OC(c4ccc(OCc5cn(C6CC(OC(C)=O)C(OC(C)=O)C(COC(C)=O)O6)nn5)cc4)OC[C@]32C)[C@@H]1/C=C/C1=CCOC1=O (some centres not stated) | 47.3%
5 | Nc1nc(-c2ccccc2Br)nn1-c1nc2ccccc2s1 | 103%
6 | CN1CCN(C(=O)OCCOCCOC(=O)N2CCN(C)CC2)CC1 | 107%
7 | CC1=C(N2CCOCC2)C(N2CCOCC2)=C(C)C(=O)C1=O | 97.1%
8 | O=C1/C(=C\c2ccc(Cl)cc2)CN(C(=S)Nc2ccccc2)C/C1=C\c1ccc(Cl)cc1 | -64.4% (active)
9 | N#Cc1ccc(OC(=O)Nc2ccc(Cl)c(Cl)c2)cc1 | 42.9%
10 | COc1ccc(-c2nn(-c3cccc(Cl)c3)cc2-c2c(C#N)c(N)n(N)c(=O)c2C#N)cc1 | 56.1%
11 | COc1ccc(-c2c3c(nc4n[nH]c(-c5ccc(Cl)cc5)c24)-c2ccccc2C(=O)C3=O)cc1 | -9.02% (active)
12 | COc1ccc(C2CC(c3cccc(Nc4nc(Cl)nc5cc(OC)c(OC)cc45)c3)=Nc3c(N)nc(N)nc3N2)cc1 (configuration not stated) | 92.3%
13 | c1ccc2c(-c3nccs3)c[nH]c2c1 | 91.3%
14 | Cn1c2c(Cl)c(Cl)ccc2c2cc(N)[nH]c(=O)c21 | 88.9%
15 | O=C(Nc1ccc(Cl)cc1F)c1cc(I)ccc1O | 41.4%
16 | N=c1ccc2nc3ccc(N)cc3sc-2c1 | -16.2% (active)
17 | O=C(Nc1ccc(-c2nc(N3CCOCC3)c3cccn3n2)cc1)Nc1cccnc1 | -37.9% (active)
18 | CCN(CC)c1ccc2nc3ccc(N=Nc4ccc(N(C)C)cc4)cc3[n+](-c3ccccc3)c2c1 | -65.6% (active)
19 | Cl/C(=N\Nc1ccccc1)c1ccccc1 | 79%

Row | SMILES | growth
20 | C=CCN1C(=O)/C(=C/C(=O)OC)S/C1=N\NC(=O)c1cc2ccc1/C=C\c1ccc(cc1)/C=C\2 | 76.3%
21 | COc1cccc(/C=C/c2c(C(=O)O)cccc2[N+](=O)[O-])c1OC | 108%
22 | O=C(Nc1ccncc1)C(=O)c1cn(S(=O)(=O)c2ccc(Br)cc2)c2ccccc12 | 6.9% (active)
23 | Clc1ccc2c(NCCNc3nc(N4CCCCC4)nc4ccccc34)ccnc2c1 | -31.7% (active)
24 | O=C(Nc1ccc(Br)cc1F)c1cc(F)ccc1O | -0.885% (active)
25 | O=C1OC(c2ccc(-c3ccccc3)cc2)=C/C1=C/c1c2ccccc2cc2ccccc12 | 90.2%
26 | CC1(C)CC(=O)C2=C(C1)N(c1ccc(OC(F)(F)F)cc1)C(N)=C(C#N)C2c1ccc(Cl)cc1 (configuration not stated) | 93.1%
27 | O=C(C[P+](c1ccccc1)(c1ccccc1)c1ccccc1)C[P+](c1ccccc1)(c1ccccc1)c1ccccc1 | -33.8% (active)
28 | COc1ccc(C2CC(c3ccc4ccccc4c3)=NN2/C=C2\SC(=S)N(NC(=O)Cc3ccccc3Nc3c(Cl)cccc3Cl)C2=O)cc1 (configuration not stated) | 7.11% (active)
29 | CCN(CC)c1cc(N)c(Cc2c(N)cc(N(CC)CC)cc2Cl)c(Cl)c1 | -15.8% (active)
30 | COc1ccc2c(c1)c(-c1nc(-c3c[nH]c4ncccc34)cs1)cn2CCCN1CCCCC1 | 57.9%
31 | Nc1c2c(c(O)c3c1=C(CO)C=N3)=NCCS2=O (configuration not stated) | -79.6% (active)
32 | CCN(CC)c1ccc(/C=N/NC(=O)c2ccccc2Nc2ccnc(C(F)(F)F)c2)c(O)c1 | 24.7%
33 | O=C1/C(=C/c2ccccc2O)N=C2SCCCN12 | 99.2%
34 | Cc1ccc(S(=O)(=O)NCCCNc2cc(-c3cn(C(C)(C)C)nc3-c3cccc(O)c3)ccn2)cc1 | 35.5%
35 | C#CC(F)(F)[C@]1(O)CC[C@H]2[C@@H]3CCC4=CC(=O)CCC4=C3[C@@H](c3ccc(C4CC4)cc3)C[C@@]21C | 33.8%
36 | CC1CCC(C(=O)O)N1 (configuration not stated) | 106%
37 | CC(=O)[C@H]1CC[C@]2(C)[C@@H]1CC[C@@H]1[C@@]3(C)CC(CCC#N)(CCC#N)C(=O)C(C)(C)[C@@H]3CC[C@]12C | 99.7%
